Experimental data: PubChem BioAssay (Tox21)
Where “and” joins values, the source holds several entries; their conditions need not be identical. Equal entries are not always repeated. Inconclusive results are not listed. A structure can be active in one record and inactive in another. Calls of active or inactive are those of the source. Unless noted, the call rests on the fitted dose curve.

molecular target: Peroxisome proliferator-activated receptor delta (Homo sapiens) (UniProt Q03181); test: qHTS assay to identify small molecule agonists of the peroxisome proliferator-activated receptor delta (PPARd) signaling pathway (AID 743212); settings: HEK293H PPARd-UAS-bla, beta-lactamase FRET ratio, 17 h; series mostly up to 62.6 µM; activation: at the top concentration;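 further: HEK293H cells with PPARd UAS beta-lactamase reporter GeneBLAzer system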
In short: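 A PPARd-bla HEK293H line with beta-lactamase under an Upstream Activator Sequence is treated with compounds at 37 C. Substrate loading for 2 h at room temperature precedes the fluorescence measurement.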
On the % scale 0 is the no-effect control and ±100 the full control effect.

Peroxisome proliferator-activated receptor delta (Homo sapiens), sequence (Q03181 whole entry, looked up): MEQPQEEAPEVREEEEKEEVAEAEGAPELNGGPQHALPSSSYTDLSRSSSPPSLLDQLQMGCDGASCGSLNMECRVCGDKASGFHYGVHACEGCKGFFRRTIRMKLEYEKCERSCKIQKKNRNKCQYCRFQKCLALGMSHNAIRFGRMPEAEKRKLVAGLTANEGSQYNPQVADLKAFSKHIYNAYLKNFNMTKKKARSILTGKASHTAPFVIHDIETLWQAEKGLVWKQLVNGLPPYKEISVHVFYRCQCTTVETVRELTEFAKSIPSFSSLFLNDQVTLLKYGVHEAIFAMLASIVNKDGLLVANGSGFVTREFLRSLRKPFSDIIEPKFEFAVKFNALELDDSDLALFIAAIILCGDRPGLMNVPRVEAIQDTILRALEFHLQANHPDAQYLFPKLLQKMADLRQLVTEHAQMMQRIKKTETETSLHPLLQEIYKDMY

| SMILES | activation | outcome |
| --- | --- | --- |
| CCCOc1nn(C(=O)NS(=O)(=O)c2ccccc2C(=O)OC)c(=O)n1C | -1.88% (inactive) |  |
| CCOC(=O)Nc1cccc(OC(=O)Nc2ccccc2)c1 | 0.872% (inactive) |  |
| CC(C)(C)C(=O)C(Cl)Cl | 2.57% (inactive) |  |
| CCCCCCC(=O)CCCCCC/C=C/C[C@@H](O)[C@H](O)[C@@](N)(CO)C(=O)O | 1.05% [at 29.1 µM] (inactive) |  |
| CCOC1Oc2ccc(OS(C)(=O)=O)cc2C1(C)C (stereo not given) | -1.86% (inactive) |  |
| CC(C)c1ccc(O)cc1 | -0.096% (inactive) |  |
| CCOC(=O)COc1ccc(Cl)cc1Cl | -1.15% (inactive) |  |
| CCc1ccc(C2CCNCC2)cc1 | 3.84% (inactive) |  |
| Cl/C=C/CCl | 2.3% [at 81.1 µM] (inactive) |  |
| N#CN=C1SCCN1Cc1ccc(Cl)nc1 | -7.78% (inactive) |  |
| BrCCc1ccccc1 | 1.14% [at 81.1 µM] (inactive) |  |
| ClC(Cl)(Cl)Cl | -3.66% (inactive) |  |
| Brc1c(Br)c(Br)c(Br)c(Br)c1Br | 3.14% [at 5.95 µM] (inactive) |  |
| O=P(O)(O)CN(CP(=O)(O)O)CP(=O)(O)O | 0.706% [at 29.1 µM] (inactive) |  |
| O=C(CCl)NCO | 0.422% (inactive) |  |
| CN=CNc1ccc(C)cc1C | 7.59% (inactive) |  |
| CC[C@@H](CO)NC(=O)[C@@H]1C=C2c3cccc4[nH]cc(c34)C[C@H]2N(C)C1 | 0.826% (inactive) |  |
| CCC(C)(C#N)N=NC(C)(C#N)CC (stereo not given) | -0.261% (inactive) |  |

| SMILES | activation | outcome |
| --- | --- | --- |
| C=CCCC#N | 0.722% (inactive) |  |
| O=c1[nH]oc2c1CCNC2 | 1.24% (inactive) |  |
| CCOC(=O)C(Cl)Cc1cc(-n2nc(C)n(C(F)F)c2=O)c(F)cc1Cl (stereo not given) | 1.79% (inactive) |  |
| CC(=O)CN(CC(C)=O)N=O | -1.67% (inactive) |  |
| C=C(C)[C@H]1CN[C@H](C(=O)O)[C@H]1CC(=O)O | 1.11% (inactive) |  |
| O=C(O)CBr | -0.601% (inactive) |  |
| CC#Cc1cc(C)nc(Nc2ccccc2)n1 | 0.699% (inactive) |  |
| [P]#[In] | 0.0192% (inactive) |  |
| O=C/C=C/c1ccco1 | 1.17% (inactive) |  |
| C/C=C/CC#N | 2.92% [at 81.1 µM] (inactive) |  |
| N#CN | -3.64% [at 232 µM] (inactive) |  |
| CC(C)C(C)(N)C#N (stereo not given) | 0.433% (inactive) |  |
| CCCOC(=O)c1cncn1C(C)c1ccccc1 (stereo not given) | 3.85% (inactive) |  |
| C=C(Cl)CSC(=S)N(CC)CC | -1.45% [at 81.1 µM] (inactive) |  |
| CCN[C@@H](C)Cc1ccccc1 | 0.331% [at 81.1 µM] (inactive) |  |
| O=C1C2CC=CCC2C(=O)N1SC(Cl)(Cl)Cl (stereo not given) |  | inactive |
| CCC1(CC)C(=O)C=CNC1=O | -1.02% (inactive) |  |

test system: not listed separately; test: qHTS assay to identify small molecule antagonists of the peroxisome proliferator-activated receptor delta (PPARd) signaling pathway - cell viability counter screen (AID 743213; active means well fitted cell-killing curve with a large enough effect in the repeat runs; further: nearly all actives have a fitted effect of over 50% in size; further: potency means the concentration at half of the fitted maximal effect); settings: PPARd-bla HEK293H viability, CellTiter-Glo luminescence, 17 h; series mostly up to 62 µM; viability change, negative = cytotoxic: at the top concentration
In short: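 In this counter screen, HEK293H cells carrying a UAS-beta-lactamase reporter are co-treated with test compounds and 300 nM L165041 (final) for 17 h at 37 C; cell viability is quantified by CellTiter-Glo luminescence.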

| SMILES | viability change, negative = cytotoxic | Potency |
| --- | --- | --- |
| CCCOc1nn(C(=O)NS(=O)(=O)c2ccccc2C(=O)OC)c(=O)n1C | 12.4% (inactive) |  |
| CCOC(=O)Nc1cccc(OC(=O)Nc2ccccc2)c1 | 15.9% (inactive) |  |
| CC(C)(C)C(=O)C(Cl)Cl | -5.5% (inactive) |  |
| CCCCCCC(=O)CCCCCC/C=C/C[C@@H](O)[C@H](O)[C@@](N)(CO)C(=O)O | 1.46% [at 28.9 µM] (inactive) |  |
| CCOC1Oc2ccc(OS(C)(=O)=O)cc2C1(C)C (stereo not given) | 29.6% (inactive) |  |
| CC(C)c1ccc(O)cc1 | 23.2% (inactive) |  |
| CCOC(=O)COc1ccc(Cl)cc1Cl | -9.04% (inactive) |  |
| CCc1ccc(C2CCNCC2)cc1 | -22.7% (inactive) |  |
| Cl/C=C/CCl | 13.4% [at 80.4 µM] (inactive) |  |
| N#CN=C1SCCN1Cc1ccc(Cl)nc1 | 1.34% (inactive) |  |
| BrCCc1ccccc1 | 0.169% [at 80.4 µM] (inactive) |  |
| ClC(Cl)(Cl)Cl | 15.6% (inactive) |  |
| Brc1c(Br)c(Br)c(Br)c(Br)c1Br | -8.99% [at 6.26 µM] (inactive) |  |
| O=P(O)(O)CN(CP(=O)(O)O)CP(=O)(O)O | 6.33% [at 28.9 µM] (inactive) |  |
| O=C(CCl)NCO | 4.75% (inactive) |  |
| CN=CNc1ccc(C)cc1C | -2.58% (inactive) |  |
| CC[C@@H](CO)NC(=O)[C@@H]1C=C2c3cccc4[nH]cc(c34)C[C@H]2N(C)C1 | -8.52% (inactive) |  |
| CCC(C)(C#N)N=NC(C)(C#N)CC (stereo not given) | 2.52% (inactive) |  |

| SMILES | viability change, negative = cytotoxic | Potency |
| --- | --- | --- |
| C=CCCC#N | -23.4% (inactive) |  |
| O=c1[nH]oc2c1CCNC2 | 10.5% (inactive) |  |
| CCOC(=O)C(Cl)Cc1cc(-n2nc(C)n(C(F)F)c2=O)c(F)cc1Cl (stereo not given) | 3.69% (inactive) |  |
| CC(=O)CN(CC(C)=O)N=O | -9.44% (inactive) |  |
| C=C(C)[C@H]1CN[C@H](C(=O)O)[C@H]1CC(=O)O | -9.17% (inactive) |  |
| O=C(O)CBr | 3.3% (inactive) |  |
| CC#Cc1cc(C)nc(Nc2ccccc2)n1 | 20.5% (inactive) |  |
| [P]#[In] | -11.6% (inactive) |  |
| O=C/C=C/c1ccco1 | 7.34% (inactive) |  |
| C/C=C/CC#N | 7.68% [at 80.4 µM] (inactive) |  |
| N#CN | 4.88% [at 226 µM] (inactive) |  |
| CC(C)C(C)(N)C#N (stereo not given) | 4.81% (inactive) |  |
| CCCOC(=O)c1cncn1C(C)c1ccccc1 (stereo not given) | 2.63% (inactive) |  |
| C=C(Cl)CSC(=S)N(CC)CC | -13.4% [at 80.4 µM] (inactive) |  |
| CCN[C@@H](C)Cc1ccccc1 | 26% [at 80.4 µM] (inactive) |  |
| O=C1C2CC=CCC2C(=O)N1SC(Cl)(Cl)Cl (stereo not given) |  | inactive and 12.1 µM (active) |
| CCC1(CC)C(=O)C=CNC1=O | 0.805% (inactive) |  |
